Assay outcomes deposited in PubChem by National Center for Advancing Translational Sciences (NCATS).
This is a sample that favours compounds with a hit; in the whole collection about 3% have one here.
DRD3 agonist: qHTS of D3 Dopamine Receptor Agonist: qHTS. D(3) dopamine receptor (Homo sapiens), P35462. D3R DiscoveRx beta-arrestin cells, luminescence, 90 min. max activation, %. 0.58% of 410,000 active. AID 652048, 2013; in the data active means max activation above about 30%
Target sequence (P35462 whole entry, looked up): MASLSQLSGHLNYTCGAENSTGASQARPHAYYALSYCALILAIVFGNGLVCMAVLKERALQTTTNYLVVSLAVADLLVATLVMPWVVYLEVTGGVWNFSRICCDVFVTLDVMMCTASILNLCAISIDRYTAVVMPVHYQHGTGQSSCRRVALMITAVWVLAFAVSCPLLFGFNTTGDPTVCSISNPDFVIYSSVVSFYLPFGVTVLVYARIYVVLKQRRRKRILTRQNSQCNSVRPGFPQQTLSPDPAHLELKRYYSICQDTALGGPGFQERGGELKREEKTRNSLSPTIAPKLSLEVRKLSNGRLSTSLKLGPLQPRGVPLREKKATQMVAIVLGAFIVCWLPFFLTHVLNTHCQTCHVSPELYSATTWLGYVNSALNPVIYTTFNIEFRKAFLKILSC
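Cells at 1500/well, incubated overnight, then treated with pinned compounds (dopamine as control) for 90 min at 37 degrees C. DiscoveRx reagent added for 30 - 60 minutes at room temperature; luminescence read.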
D3 antag: qHTS of D3 Dopamine Receptor Antagonist: qHTS. D(3) dopamine receptor (Homo sapiens), P35462. D3R cells, DiscoveRx beta-arrestin luminescence, antagonist mode; active compounds read low. max response, negative = inhibition, %. 2.5% of 360,000 active. AID 652054, 2013; in the data active means max response below about -50%; inconclusive means no clear call, values can overlap the other calls
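Cells expressing the human receptor were seeded at 1500 cells/well, incubated overnight at 37 degrees C in 5% CO2, then exposed to library compounds with dopamine controls for 90 minutes at 37 degrees C before luminescent detection.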
GRP78 ERSR act: qHTS for Inducers of the Endoplasmic Reticulum Stress Response (ERSR) in Human Glioma: qHTS. U87-MG GRP78 promoter luciferase reporter, 16 h. Potency, µM, usual class: activators. 0.02% of 420,000 active; further: series mostly up to about 76 µM; nearly all actives have a fitted effect of over 35% in size
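ERSR induction read as luciferase luminescence (Bright-Glo, 10 min at room temperature) in stably transfected human U87-MG glioma cells exposed to compounds for 16 h, using GRP78 as sensor.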
Nrf2 ARE act: qHTS of Nrf2 Activators. AREc32 ARE-luciferase reporter (MCF7-derived line), luminescence, 24 h. Potency, µM (doses to about 46.1 µM), usual class: activators. 0.31% of 410,000 active; further: nearly all actives have a fitted effect of over 65% in size
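Steps: seed AREc32_Fluc cells (1000/well, 5% FBS OPTI-MEM); incubate overnight at 37 deg C; add 23 nL compound; incubate 24 hr; add Steady-Glo; hold 30 min RT; read luminescence.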
Numbers stand for hits; 0 = inactive; ? = inconclusive; - = not tested or not shown; [ ] = dose if it differs, or a comment. Unless noted, the call rests on the fitted dose curve; in most records, active means well fitted curve in the direction sought with a large enough effect; inconclusive means small, poorly fitted or top-dose-only effect, or another doubt; inactive means no such curve, though single readings can be large; an effect the other way counts as inactive or inconclusive.

SMILES | DRD3 agonist | D3 antag | GRP78 ERSR act | Nrf2 ARE act
Clc1nc2sccn2c1/C=N/n1cnc2ccccc21 | 0 | 0 | 0 | 3.2µM
CCN(CC)S(=O)(=O)c1ccc2nc(NC(=O)c3cccs3)sc2c1 | 0 | -56.3 | 0 | 0
Cc1cccc(CNC(=O)c2cnn(-c3nccc(-c4ccccc4C(F)(F)F)n3)c2C)n1 | - | - | 0 | -
O=C1N[C@@H](Cc2ccccc2)COC(=O)[C@H](Cc2ccc(F)cc2)C/C=C\C[C@@H]1CC(=O)N(CCO)Cc1ccccc1 | 0 | -65.1 | 0 | 0
CC(O)(COc1ccccc1)c1ccc2c(c1)CN(Cc1cccc3ncccc13)CCO2 (configuration not stated) | - | - | 0 | -
C=C(NCc1ccccc1)c1ccccc1O | - | - | 0 | -
COC(=O)c1ccc(CN2C[C@H](Sc3ccccn3)C[C@H]2C(=O)N(C)C)cc1 | - | - | 0 | -
O=C(NCC(c1cccnc1)N1CCN(c2ccccc2F)CC1)c1ccco1 (configuration not stated) | 0 | 0 | 0 | 0
Cc1ccc(S(=O)(=O)Nc2nncs2)cc1 | 0 | -60 | 0 | 0
C=C(/C=C/c1ccc(N(C)C)cc1)c1nc2ccccc2s1 | - | - | 0 | -
COC(=O)C(=O)Nc1cccc2cccnc12 | - | - | 0 | -
CCOc1ccc(CCNC(=O)c2c(C)oc3ncn(CC(C)C)c(=O)c23)cc1 | 0 | - | 0 | 0
CC(C)C(NC(=O)C(CC(=O)O)NC(=O)C(CCCCN)NC(=O)C(N)CCCN=C(N)N)C(=O)NC(Cc1ccc(O)cc1)C(=O)O (configuration not stated) | - | - | 0 | -
COc1ccc(CN2CCOc3ccc(C(O)c4cccnc4)cc3C2)c(F)c1 (configuration not stated) | - | - | 0 | -
Oc1ccccc1C1=NOC(O)(C(F)F)C1 (configuration not stated) | 0 | -66 | 0 | 0
C=CCc1ccc(OCCCOc2ccc(C(=O)O)cc2)c(OC)c1 | 0 | 0 | 0 | 0
CCOc1ccc(NS(=O)(=O)c2ccc(NC(=S)NC(C)=O)cc2)cc1 | 0 | 0 | 0 | 0
Cc1ccc2[nH]c(-c3ccccc3)c(CN3CCCC3)c(=O)c2c1 | 0 | 0 | 0 | 0
CCC(=O)N1Cc2cc(C(=O)Nc3nccs3)nc(-c3cccc(-c4ccccc4OC)c3)c2[C@H]1CCO | 61 | 0 | - | 0
COc1nccnc1NS(=O)(=O)c1ccc(NC(=S)NC(=O)c2ccc(F)cc2)cc1 | 0 | -64.7 | 0 | 0
CC(C)(C)C(=O)/C(=C/c1ccncc1)n1cncn1 | 0 | -55.8 | 0 | ?
N#CCC1c2ccccc2CCN1C(=O)Nc1cccc(C(F)(F)F)c1 (configuration not stated) | 0 | 0 | 0 | 0
CC1Nc2ncnc(N3CCN(c4ccccc4)CC3)c2N(Cc2ccc(Br)cc2)C1=O (configuration not stated) | 0 | -156 | 0 | 0
COc1ccc(Cl)c(-c2cc(C(=O)Nc3ccccc3)[nH]n2)c1 | 0 | 0 | 0 | 0
NC(=O)COC(=O)c1cc(-c2ccco2)nc2ccccc12 | 0 | 0 | ? | 3.5µM
SMILES | DRD3 agonist | D3 antag | GRP78 ERSR act | Nrf2 ARE act
CC(=O)SC[C@@H](C)C(=O)N1CCC[C@H]1C(=O)N[C@@H](Cc1ccccc1)C(=O)O | 0 | - | 0 | -
COc1ccc(CCN2CCC[C@H](CN3CCc4cc(OC)c(OC)cc4CC3=O)C2)cc1OC | - | - | 0 | -
CN1CCN(c2ccc(CNC(=O)C3Cc4c(-c5cccc(F)c5)ccnc4O3)cc2)CC1 (configuration not stated) | 0 | -56 | 0 | 0
CCOC(=O)c1c(NC(C)=O)sc2c(OC)cccc12 | 0 | 0 | 0 | 0
Cc1c(C(=O)N2CCCCCC2)c(S(=O)(=O)Nc2cccc(C#N)c2)c(C)n1C | 0 | - | 0 | 0
COc1ccc(/C=N/NC(=O)c2ccncc2)cc1CN1CCN(c2ccc(F)cc2)CC1 | 0 | -55 | 0 | 0
CCc1nc2ccc(C(=O)NC3CCN(Cc4ccccc4)CC3)cn2c1N(C)Cc1ccc(N(C)C)cc1 | 0 | -62.9 | 0 | 0
Cc1ccccc1OCCNc1cc(N2CCN(CCO)CC2)ccc1[N+](=O)[O-] | 0 | -64.4 | 0 | 0
CCN1CCC(O)(/C=C/c2ccc(C(C)C)cc2)C(C(=O)/C=C/c2ccc(C(C)C)cc2)C1 (configuration not stated) | 0 | -66 | 0 | ?
CCCOc1ccc(CCc2n[nH]c(=S)n2Cc2ccccc2)cc1 | 0 | -54.6 | 0 | 0
COCC(=O)Nc1cc(C(=O)N2CCN(c3ccccc3)C(=O)C2)cc2nc(-c3ccccc3)n(C)c12 | - | - | 0 | -
Cc1ccc(CCNC(=O)CCCn2c(=O)c3ccccc3n(Cc3ccccc3C#N)c2=O)cc1 | 0 | - | 0 | 0
CCOc1ccc(Cl)cc1-c1cc(C(=O)NCc2ccccc2)[nH]n1 | 0 | 0 | 0 | 0
COc1cc(CN2CCCC(C)C2)ccc1OCc1ccccc1 (configuration not stated) | 0 | -61.9 | 0 | 0
CCCCCCCCCCCCCCCC[N+](C)(C)CCN(Cc1ccc(OC)cc1)c1ncccn1 | 0 | -55 | 0 | 0
NS(=O)(=O)c1ccc(N2N=C(c3ccccc3)CC2c2cccc(Br)c2)cc1 (configuration not stated) | 47 | 0 | 0 | 0
CN1CCN(C(c2cccc(Cl)c2)c2ccccc2Cl)CC1 (configuration not stated) | 0 | -81 | 0 | 0
CC(=O)Nc1ccc(C(=O)Nc2nc(-c3cccnc3)cs2)cc1 | 0 | 0 | 0 | 0
CC(C)c1ccc(NC(=O)C2(C)Cc3c(-c4ccc(C(N)=O)cc4)ccnc3O2)cc1 (configuration not stated) | 0 | -54 | 0 | 0
CNc1sc(C(=O)c2ccc(F)cc2)c(N)c1-c1nc2ccccc2s1 | 0 | -76 | 0 | 11µM
Fc1ccc(Nc2c(-c3c[nH]c4ccccc34)nc3ccccn23)cc1 | 0 | - | 0 | ?
CC1CCCN(CCOc2cccc(Oc3ccccc3)c2)C1 (configuration not stated) | 0 | -61 | 0 | 0
C[C@H](NC(=O)c1nc[nH]c1C(=O)N[C@@H](CCCCNC(=O)OC(C)(C)C)C(=O)OC(C)(C)C)C(=O)OCc1ccccc1 | 0 | 0 | ? | 0
CCCn1c(-c2cccs2)nc2nc3ccccc3nc21 | 0 | 0 | 0 | 4.5µM
COCCN1C(=O)c2ccccc2C(C(=O)NCCN(C)C)C1c1ccc(F)cc1 (configuration not stated) | 0 | -63 | 0 | 0
SMILES | DRD3 agonist | D3 antag | GRP78 ERSR act | Nrf2 ARE act
CCOC(=O)C1CCN(Cc2cccc(OCc3ccccc3)c2)CC1 | 0 | -66 | 0 | 0
CCOC(=O)C1CCCN(Cc2cccc(Cl)c2)C1 (configuration not stated) | 0 | -61 | 0 | 0
CCOC(=O)N(C(=O)c1ccccc1)c1ccccc1 | - | - | 0 | -
Cc1onc(-c2ccccc2)c1C(=O)Nc1sc2c(c1C#N)CCC(C)C2 (configuration not stated) | 32 | 0 | 0 | 0
CCN(CC)S(=O)(=O)c1ccc2nc(NC(=O)c3ccco3)sc2c1 | 0 | 0 | 0 | 0
Cc1c(NC(=O)CSc2nc3ccccc3[nH]2)c(=O)n(-c2ccccc2)n1C | 0 | -78 | 0 | 0
CC(C)c1ccc(NC(=O)Nc2nc(C(N)C(C)C)cs2)cc1 (configuration not stated) | 43 | -54 | 0 | 0
CN(c1ccccc1)S(=O)(=O)c1ccc(NC(=O)c2nc(S(C)(=O)=O)ncc2Cl)cc1 | 0 | -108 | 0 | 0
CCc1cc(C(=O)NCc2c(C)ncc3c2CCN(C(=O)C2=CCCC2)C3)no1 | - | - | 0 | -
O=C(C1=C(O)C(=O)N(CCN2CCOCC2)C1c1ccccc1)c1cccs1 (configuration not stated) | 0 | -52 | 0 | 0
CCCCn1c(Nc2ccccc2)nc2ccccc21 | 0 | 0 | 0 | 0
